The source made the active and inactive calls. Unless noted, how the calls were made is not given here.
How the values were obtained:
[1] = compounds binding Alexa647 anti-His antibody – biochemical, small-molecule microarray, 635 nm fluorescence, artefact control for SMM control protein annotation, primary screen (AID 1128); conditions: higher = more signal;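 further: score merges feature fluorescence with signal-to-noise for each printed compound spot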
[2] = test system: Human papillomavirus type 1a E7 protein (residues 1-88); experiment: HPV1a E7 small-molecule binders, primary screen, biochemical, small-molecule microarray, residues 1-88, 635 nm (AID 1129); conditions: small-molecule microarray binding, fluorescence 635 nm; higher = more signal
[3] = molecular target: Focal adhesion kinase 1 (Homo sapiens) (UniProt Q05397); experiment: PTK2 protein binding on printed compound slides – biochemical, small-molecule microarray, 635/667 nm fluorescence, BSA, DTT, primary screen (AID 1130); conditions: 635 nm fluorescence, higher = more signal;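 further: composite of spot emission at 667 nm and signal to noise over triplicate slides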
Focal adhesion kinase 1 (Homo sapiens), sequence (Q05397 whole entry, looked up): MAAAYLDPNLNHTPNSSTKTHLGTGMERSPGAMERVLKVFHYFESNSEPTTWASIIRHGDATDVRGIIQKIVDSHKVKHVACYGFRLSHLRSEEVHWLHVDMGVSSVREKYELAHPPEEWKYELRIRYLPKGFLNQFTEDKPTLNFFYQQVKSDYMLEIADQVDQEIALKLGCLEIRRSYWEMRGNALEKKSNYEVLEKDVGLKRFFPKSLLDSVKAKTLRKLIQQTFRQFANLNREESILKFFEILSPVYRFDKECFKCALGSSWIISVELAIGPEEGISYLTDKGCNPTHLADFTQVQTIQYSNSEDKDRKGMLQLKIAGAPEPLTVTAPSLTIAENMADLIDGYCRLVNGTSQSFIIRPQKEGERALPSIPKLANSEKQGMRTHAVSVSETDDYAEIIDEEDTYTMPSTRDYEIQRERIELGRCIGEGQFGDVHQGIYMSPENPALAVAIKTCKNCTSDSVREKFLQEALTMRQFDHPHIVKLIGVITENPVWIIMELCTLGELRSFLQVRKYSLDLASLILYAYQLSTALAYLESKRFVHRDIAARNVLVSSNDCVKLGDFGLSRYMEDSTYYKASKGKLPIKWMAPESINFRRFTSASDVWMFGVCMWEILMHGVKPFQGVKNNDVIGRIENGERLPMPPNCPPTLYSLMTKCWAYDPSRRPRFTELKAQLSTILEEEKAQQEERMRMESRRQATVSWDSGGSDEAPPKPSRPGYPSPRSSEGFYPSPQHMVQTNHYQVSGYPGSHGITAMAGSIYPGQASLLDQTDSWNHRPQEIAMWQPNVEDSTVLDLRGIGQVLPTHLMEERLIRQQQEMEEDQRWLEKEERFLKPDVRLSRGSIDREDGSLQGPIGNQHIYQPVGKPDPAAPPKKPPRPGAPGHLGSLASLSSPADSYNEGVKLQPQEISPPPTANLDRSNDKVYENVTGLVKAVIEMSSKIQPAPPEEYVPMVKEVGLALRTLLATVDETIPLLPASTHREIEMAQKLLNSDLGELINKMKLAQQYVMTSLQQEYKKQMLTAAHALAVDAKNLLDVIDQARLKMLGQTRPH

[4] = test system: Fibrinogen (Alexa647-labelled); experiment: Alexa647-fibrinogen binding to printed small molecules – biochemical, small-molecule microarray, 635/667 nm fluorescence, artefact control for SMM control-protein annotation, profiling panel (AID 1131); conditions: fibrinogen-A647 binding fluorescence, higher = more signal;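 further: z-score merges 667 nm fluorescence with per-spot signal-to-noise over triplicate slides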
[5] = molecular target: Follistatin (Homo sapiens) (UniProt P19883); experiment: FST protein binding to printed compounds – biochemical, small-molecule microarray, 635/667 nm fluorescence, primary screen (AID 1132); conditions: 635 nm fluorescence, higher = more signal
Follistatin (Homo sapiens), sequence (P19883 whole entry, looked up): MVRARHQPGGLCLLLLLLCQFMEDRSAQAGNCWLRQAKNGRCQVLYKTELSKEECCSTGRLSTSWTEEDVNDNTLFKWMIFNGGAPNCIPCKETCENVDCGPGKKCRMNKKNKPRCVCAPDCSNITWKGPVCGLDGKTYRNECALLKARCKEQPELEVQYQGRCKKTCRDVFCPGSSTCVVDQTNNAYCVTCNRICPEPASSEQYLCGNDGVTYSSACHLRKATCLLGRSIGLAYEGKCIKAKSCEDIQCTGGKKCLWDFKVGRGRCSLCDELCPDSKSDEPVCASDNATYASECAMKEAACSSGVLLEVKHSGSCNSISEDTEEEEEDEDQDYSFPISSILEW

[6] = molecular target: Fibroblast growth factor 2 (Homo sapiens) (UniProt P09038); experiment: basic fibroblast growth factor binding to printed compounds – biochemical, small-molecule microarray, 635/667 nm fluorescence, primary screen (AID 1133); conditions: FGF2, fluorescence 635/667, higher = more signal
Fibroblast growth factor 2 (Homo sapiens), sequence (P09038 whole entry, looked up): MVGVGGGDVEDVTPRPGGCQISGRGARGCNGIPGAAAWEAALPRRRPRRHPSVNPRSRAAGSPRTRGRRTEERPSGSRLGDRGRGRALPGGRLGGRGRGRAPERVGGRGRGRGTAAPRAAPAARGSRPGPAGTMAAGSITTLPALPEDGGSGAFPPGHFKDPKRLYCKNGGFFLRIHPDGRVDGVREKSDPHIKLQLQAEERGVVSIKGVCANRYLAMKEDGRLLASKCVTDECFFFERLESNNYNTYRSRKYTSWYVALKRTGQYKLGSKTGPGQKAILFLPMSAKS

[7] = JC-1 mitochondrial potential readout, lung cancer cells – cell-based, A549, JC-1 fluorescence, basal, 24 h, 100 nL, profiling panel (AID 1138); conditions: higher = more signal;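 further: A549 lung adenocarcinoma cells under basal conditions with no added stimulus; test concentration not given here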
Lefty1 = Lefty1 protein binding to printed compounds – biochemical, small-molecule microarray, 635/667 nm fluorescence, primary screen (AID 1139); conditions: fluorescence 635/667, higher = more signal
[8] = test system: wheat germ agglutinin (Triticum aestivum), Alexa647-labelled; experiment: Alexa647-WGA lectin binding to printed small molecules – biochemical, small-molecule microarray, 635/667 nm fluorescence, artefact control for SMM control-protein annotation, profiling panel (AID 1140); conditions: WGA-A647 binding, 635 nm fluorescence, higher = more signal;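 further: score merges 667 nm feature emission with signal to noise over triplicate slides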
[9] = molecular target: Luciferin 4-monooxygenase (Photinus pyralis) (UniProt P08659); experiment: inhibition of purified Photinus pyralis luciferase – biochemical, luminescence, purified enzyme, 2006 set, primary screen (AID 1141); conditions: purified firefly luciferase, SteadyGlo luminescence, 30 min; higher = more signal, called active from +8 up or from −8 down;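 further: cell-free assay with purified firefly luciferase at 100 ng per well in PBS; test concentration not given here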
Luciferin 4-monooxygenase (Photinus pyralis), sequence (P08659 whole entry, looked up): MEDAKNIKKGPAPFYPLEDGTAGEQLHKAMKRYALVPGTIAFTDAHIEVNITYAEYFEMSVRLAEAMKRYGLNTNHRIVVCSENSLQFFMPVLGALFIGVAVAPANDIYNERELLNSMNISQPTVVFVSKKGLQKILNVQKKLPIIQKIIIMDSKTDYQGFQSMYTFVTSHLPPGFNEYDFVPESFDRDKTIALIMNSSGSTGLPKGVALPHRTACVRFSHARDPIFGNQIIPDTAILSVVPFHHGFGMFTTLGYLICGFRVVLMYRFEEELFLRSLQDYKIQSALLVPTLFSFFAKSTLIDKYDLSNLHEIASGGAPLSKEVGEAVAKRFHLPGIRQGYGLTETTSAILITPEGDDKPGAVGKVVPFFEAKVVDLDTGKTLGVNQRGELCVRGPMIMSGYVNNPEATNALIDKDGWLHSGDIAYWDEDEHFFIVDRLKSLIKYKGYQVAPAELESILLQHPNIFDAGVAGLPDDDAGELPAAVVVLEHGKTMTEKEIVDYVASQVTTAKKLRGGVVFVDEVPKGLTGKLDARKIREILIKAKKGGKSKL

[10] = test system: Wnt5a (protein binding on small-molecule microarray); experiment: small molecules binding Wnt5a protein – biophysical, small-molecule microarray, 635/667 nm fluorescence, primary screen (AID 1142); conditions: 635 nm fluorescence, higher = more signal;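 further: fluorescence read at 667 nm with signal to noise per printed feature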
[11] = ATP-based viability of Huh7 replicon cells – cell-based, CellTiter-Glo luminescence, basal, 48 h, cytotoxicity control for HCV replication inhibitor project, primary screen (AID 1143); conditions: higher = more signal, called active from +8 up or from −8 down;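 further: Huh7 hepatoma cells carrying a hepatitis C replication reporter with no stimulus; test concentration not given here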
[12] = Pseudomonas biofilm growth suppression – PAO1 strain, BacTiter-Glo luminescence, LB-PBS, primary screen (AID 1144); conditions: P. aeruginosa PAO1 biofilm, 12 h, higher = more signal
[13] = basal CRE-LacZ reporter activity in PC12 – cell-based, unstimulated, primary screen (AID 1145); conditions: no forskolin, luminescence, 4.5 h, higher = more signal, called active from +8 up or from −8 down
[14] = forskolin-driven CRE-LacZ activity in PC12 – cell-based, CRE-LacZ reporter, forskolin-stimulated, primary screen (AID 1146); conditions: luminescence, 4.5 h, higher = more signal, called active from +8 up or from −8 down;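 further: PC12 cells with 6xCRE LacZ reporter stimulated by forskolin 10 µM; beta-galactosidase reporter signal reflecting CREB driven transcription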
[15] = molecular target: Streptavidin (Streptomyces avidinii) (UniProt P22629); experiment: compounds binding control protein streptavidin – biophysical, small-molecule microarray, 635/667 nm fluorescence, artefact control for SMM compound annotation, primary screen (AID 1147); conditions: higher = more signal;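 further: signal reflects streptavidin binding to arrayed compounds as a control protein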
Streptavidin (Streptomyces avidinii), sequence (P22629 whole entry, looked up): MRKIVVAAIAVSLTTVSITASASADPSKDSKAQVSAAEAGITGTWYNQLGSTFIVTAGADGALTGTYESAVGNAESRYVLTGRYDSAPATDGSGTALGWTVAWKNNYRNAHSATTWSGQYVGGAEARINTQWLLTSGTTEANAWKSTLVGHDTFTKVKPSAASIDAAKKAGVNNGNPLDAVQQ

[16] = probe aInhba binding on compound microarray – biochemical, small-molecule microarray, 635/667 nm fluorescence, primary screen (AID 1148); conditions: higher = more signal;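 further: score merges 667nm spot fluorescence with signal-to-noise for antibody binding to printed compounds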
Torsin-1A (Homo sapiens) [17] = molecular target: Torsin-1A (Homo sapiens) (UniProt O14656); experiment: TOR1A wild-type binding on microarray – cell lysate, small-molecule microarray, lysate, 635/667 nm, primary screen (AID 1149); conditions: COS7 hTOR1A-WT lysate, 635 nm fluorescence, higher = more signal
Torsin-1A (Homo sapiens), sequence (O14656 whole entry, looked up): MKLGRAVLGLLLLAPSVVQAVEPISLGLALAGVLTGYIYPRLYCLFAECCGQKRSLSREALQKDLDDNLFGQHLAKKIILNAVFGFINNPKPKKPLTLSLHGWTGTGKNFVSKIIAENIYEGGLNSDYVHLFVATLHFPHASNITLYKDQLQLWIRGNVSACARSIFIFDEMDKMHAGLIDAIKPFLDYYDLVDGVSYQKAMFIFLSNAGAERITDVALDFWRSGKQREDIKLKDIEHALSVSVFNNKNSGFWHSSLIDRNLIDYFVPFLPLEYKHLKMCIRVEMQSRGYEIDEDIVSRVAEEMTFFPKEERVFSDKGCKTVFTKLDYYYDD

Torsin-1A (Homo sapiens) [18] = molecular target: Torsin-1A (Homo sapiens) (UniProt O14656); experiment: torsin A mutant lysate binding on microarrays – cell lysate, small-molecule microarray, COS7 lysate, 635/667 nm fluorescence, primary screen (AID 1150); conditions: COS7 hTOR1A mutant lysate, 635 nm fluorescence, higher = more signal;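 further: score pools 667 nm emission and signal to noise measuring lysate protein binding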
[19] = test system: Sonic hedgehog protein (Shh); experiment: Sonic hedgehog microarray binding compounds – biochemical, small-molecule microarray, 635/667 nm fluorescence, primary screen (AID 1151); conditions: 635 nm fluorescence, higher = more signal;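 further: Shh protein binding to compounds spotted on small-molecule microarray slides; score combines spot fluorescence intensity with signal-to-noise across triplicate slides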

Structure (SMILES) | composite z-score [1] | composite z-score [2] | composite z-score [3] | composite z-score [4] | composite z-score [5] | composite z-score [6] | z-score [7] | composite z-score (Lefty1) | composite z-score [8] | z-score [9] | composite z-score [10] | z-score [11] | z-score [12] | z-score [13] | z-score [14] | composite z-score [15] | composite z-score [16] | composite z-score (Torsin-1A (Homo sapiens) [17]) | composite z-score (Torsin-1A (Homo sapiens) [18]) | composite z-score [19]
C[n+]1ccc(CCCO)cc1 | -0.278 | -1.41 | -0.526 | -1.48 | 1.37 | 1.44 | -0.195 | 1.36 | -0.72 | 0.246 (inactive) | 0.749 | -0.0513 (inactive) | -0.601 (inactive) | 0.182 (inactive) | 0.58 (inactive) | -0.902 | 0.196 | -0.653 | -0.0965 | 2.16
COc1ccc([Si](C)(C)[C@H]2[C@H](CCn3cc([C@H](O)c4ccccc4)nn3)O[C@@]3(C(=O)N(Cc4cccc(N5C(=O)c6cccc7cccc5c67)c4)c4ccccc43)[C@@H]2C)cc1 | -0.953 | -0.859 | -0.435 | -0.678 | -1.64 | -1.03 | 0.647 | -1.36 | -0.76 | 0.119 (inactive) | -0.302 | -3.31 (inactive) | 0.789 (inactive) | -0.142 (inactive) | 1.01 (inactive) | -0.713 | -0.176 | -0.601 | -0.437 | -0.0819
O=C(CCCCCCC(=O)Nc1ccccc1)N/N=C/c1ccccc1 | 0.602 | -0.581 | -0.266 | -0.876 | -0.083 | 0.323 | -0.123 | -0.251 | -0.552 | -0.83 (inactive) | -0.343 | 0.0796 (inactive) | 0.99 (inactive) | 5.11 (inactive) | 0.0631 (inactive) | -0.184 | 0.0074 | 0.577 | 0.146 | 0.0351
C[C@H]1ON(c2ccc(C(=O)OC(C)(C)C)cc2)[C@@H](c2ccc(O)cc2)[C@@H]1C(=O)N1C(=O)OC[C@@H]1c1ccccc1 | 0.82 | 1.13 | 0.429 | 0.935 | 1.22 | 1.4 | -0.802 | 0.724 | 0.38 | -0.587 (inactive) | 0.382 | -2.3 (inactive) | -0.0446 (inactive) | 0.846 (inactive) | 0.0621 (inactive) | 0.179 | -0.114 | -0.0484 | 0.39 | 1.97
CC(C)(C)OC(=O)CC[C@]1(C(=O)O)N=C(c2ccc(OCCCO)cc2)O[C@H]1c1ccccc1CN=[N+]=[N-] | 0.401 | 0.251 | -0.171 | -0.0709 | 0.467 | 0.13 | 0.902 | -0.482 | 0.393 | -2.06 (inactive) | 0.108 | 0.109 (inactive) | 0.618 (inactive) | -1.09 (inactive) | -1.7 (inactive) | -0.247 | 0.0074 | -0.61 | -0.13 | -0.533
O=C1c2ccccc2[C@@]2(Cc3ccccc3N(C3CC3)C2=O)[C@H](c2ccc(CO)cc2)N1C1CCCCC1 | -1.14 | -0.729 | -0.375 | -0.624 | -0.667 | -0.329 | 0.306 | -0.825 | 0.637 | 0.429 (inactive) | -0.157 | 0.0786 (inactive) | 0.122 (inactive) | 0.145 (inactive) | 0.428 (inactive) | -0.885 | -0.0791 | -0.822 | -0.928 | -0.309
C[C@@H]1ON(c2ccc(C(=O)OC(C)(C)C)cc2)[C@H](c2ccc(Br)cc2)[C@H]1C(=O)N1C(=O)OC[C@H]1Cc1ccccc1 | 0.405 | 1.05 | -0.204 | 0.97 | 0.7 | 0.734 | 1.59 | 0.822 | 0.377 | -0.874 (inactive) | 0.232 | -1.09 (inactive) | 1 (inactive) | 2.04 (inactive) | 0.289 (inactive) | 1.03 | 0.0301 | 0.673 | 0.644 | 0.991
COC(=O)C[C@H]1O[C@]2(C(=O)N(C)c3ccccc32)[C@@H](C)[C@@H]1[Si](C)(C)c1ccc(C)cc1 | 0.522 | 1.12 | 0.342 | 0.343 | 0.498 | 0.148 | 0.557 | 0.818 | 0.255 | -0.507 (inactive) | 0.139 | -3.88 (inactive) | 0.92 (inactive) | 1.31 (inactive) | -0.73 (inactive) | 0.0785 | -0.0403 | 0.559 | 0.346 | 0.763
COc1cc2c(cc1OC)CN(C(=O)[C@H]1[C@@H]3C(=O)O[C@@H](c4ccccc4)[C@@H](c4ccccc4)N3[C@@H](c3ccc(OCCO)cc3)[C@]13C(=O)Nc1ccc(C#CC4(O)CCCCCC4)cc13)CC2 | 1.91 | 1.21 | -0.109 | 0.819 | 1.46 | 1.38 | -1.42 | 1.35 | 1.18 | -1.15 (inactive) | 0.928 | -0.425 (inactive) | -1.33 (inactive) | -0.438 (inactive) | 0.195 (inactive) | 1.54 | 1.23 | 0.765 | 1.85 | 1.96
C=CC[C@@H](OC(=O)Nc1ccc(OC)cc1)c1ccc(OCCO)cc1 | -0.662 | -0.646 | -0.676 | -3 | -0.787 | -1.6 | -0.371 | -0.999 | -0.262 | -5.18 (inactive) | -1.2 | -2.05 (inactive) | -0.542 (inactive) | 1.29 (inactive) | 0.0646 (inactive) | -1.21 | -0.237 | -3.71 | -3 | -0.49

— PubChem BioAssay
